Measurements from PubChem BioAssay (Tox21).
Results filed as inconclusive are left out. Calls of active or inactive are those of the source. Unless noted, calls follow the shape of the dose curve; as a rule, active = well fitted curve in the direction sought with a large enough effect in the repeat runs; inconclusive = weak or mixed curves; inactive = no such curve, though single readings can be large; an effect the other way counts as inactive or inconclusive.

How the values were obtained:
[1] = qHTS assay for small molecule agonists of the p53 signaling pathway (AID 651631; calls by dose curve; also: nearly all actives have a fitted effect of over 15% in size)
Summary of the method: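 HCT-116 p53RE-bla reporter line, 16 h compound treatment at 37 °C, then fluorescence after 2 h with B/G FRET substrate.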

[2] = qHTS assay for small molecule agonists of the p53 signaling pathway - cell viability (AID 651633; calls by dose curve;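 also: p53RE-bla HCT reporter cells with a stable beta-lactamase p53 reporter; series mostly up to about 83 µM; nearly all actives have a fitted effect of over 30% in size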)
Summary of the method: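 p53RE-bla cells, seeded at 4,000 per well and rested 5 h at 37 C/5% CO2, received compounds in DMSO for 16 h at 37 C. CellTiter-Glo was then added, and luminescence was read after 30 min at room temperature to gauge cytotoxicity.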

[3] = qHTS assay for small molecules that induce genotoxicity in human embryonic kidney cells expressing luciferase-tagged ATAD5 - cell viability (AID 651634; calls by dose curve; also: nearly all actives have a fitted effect of over 25% in size)
Summary of the method: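 Cells (HEK293T, luciferase-tagged ATAD5) are seeded at 2,000 per well, dosed with compound or DMSO vehicle, and incubated 15.5 hr at 37C and 5% CO2. CellTiter-Fluor is added for 30 min before fluorescence is measured.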

[4] = qHTS assay for small molecule disruptors of the mitochondrial membrane potential - cell viability (AID 720634; calls by dose curve;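 also: human HepG2 liver cancer cells; series mostly up to about 83 µM; nearly all actives have a fitted effect of over 20% in size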)
Summary of the method: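 Cytotoxicity was measured by ATP quantitation in HepG2 wells that had first been treated with compound for 1 hr and stained with m-MPI dye; CellTiter-Glo incubation was 30 min at room temperature.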

[5] = qHTS assay to test for compound auto fluorescence at 590 nm (red) in HepG2 cells (AID 720674)
Summary of the method: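 Intrinsic compound fluorescence in the red window (Ex/Em 540/590 nm) is measured in attached HepG2 cells exposed for 1 hr, DMSO vehicle as baseline, benchmarked to Rose Bengal sodium.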

[6] = qHTS assay to test for compound auto fluorescence at 535 nm (green) in HepG2 cells (AID 720675)
[7] = qHTS assay to test for compound auto fluorescence at 460 nm (blue) in HEK293 cells (AID 720678)
Summary of the method: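 Blue-channel (Ex/Em 405/460 nm) intensity measured in HEK293 cultures after overnight compound exposure at 37C; signal expressed relative to triamterene. Cells plated 2,000 per well in 10% dialyzed FBS medium and allowed 4-5 hr to attach.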

[8] = qHTS assay to test for compound auto fluorescence at 590 nm (red) in HEK293 cells (AID 720679)
Summary of the method: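 Red-channel autofluorescence (Ex/Em 540/590 nm; Rose Bengal sodium reference) was measured after overnight 37C, 5% CO2 exposure of attached HEK293 cells, 2,000 per well in medium with 10% dialyzed FBS.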

[9] = qHTS assay to test for compound auto fluorescence at 535 nm (green) in HEK293 cells (AID 720680)
[10] = qHTS assay to test for compound auto fluorescence at 460 nm (blue) in HEK293 cell free culture (AID 720681)
Summary of the method: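 Test compounds were pinned into cell-free culture medium (DMEM with 10% FBS) and fluorescence was read directly at Ex/Em 405/460 nm. Signals were expressed as fluorescence equivalents of triamterene, with DMSO vehicle as control.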

[11] = qHTS assay to test for compound auto fluorescence at 535 nm (green) in HEK293 cell free culture (AID 720682)
Summary of the method: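 Steps: dispense DMEM/10% FBS into empty wells; pin in compound or DMSO; measure fluorescence at 485/535 nm. Values are fluorescein equivalents.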

[12] = qHTS assay to test for compound auto fluorescence at 590 nm (red) in HEK293 cell free culture (AID 720683)
Summary of the method: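 Tox21 10K library compounds were pinned into cell-free DMEM with 10% FBS and fluorescence was read at excitation 540 nm. Activity is expressed as Rose Bengal sodium equivalency.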

[13] = qHTS assay to test for compound auto fluorescence at 590 nm (red) in HepG2 cell free culture (AID 720684)
Summary of the method: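 Readout: intrinsic compound fluorescence at 590 nm emission after 540 nm excitation, scaled to Rose Bengal sodium. Matrix was cell-free MEM with 10% FBS; DMSO vehicle wells served as control.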

[14] = qHTS assay to test for compound auto fluorescence at 460 nm (blue) in HepG2 cell free culture (AID 720685)
Summary of the method: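 Cell-free plates of MEM plus 10% FBS received 23 nL compound or DMSO vehicle; blue-channel (405/460 nm) intensity scored against triamterene as reference fluorophore.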

[15] = qHTS assay to test for compound auto fluorescence at 535 nm (green) in HepG2 cell free culture (AID 720686)
[16] = qHTS assay to test for compound auto fluorescence at 460 nm (blue) in HepG2 cells (AID 720687)
Summary of the method: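 Cells (2,000/well in MEM with 10% FBS) attached overnight at 37 C, then were exposed to compound or DMSO for 1 hr at 37 C, 5% CO2. Fluorescence read at Ex/Em 405/460 nm, expressed as triamterene-equivalent signal.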

[17] = target: Glucocorticoid receptor (Homo sapiens) (UniProt P04150); assay: qHTS assay to identify small molecule agonists of the glucocorticoid receptor (GR) signaling pathway (AID 720691; active = well fitted activation curve with a large enough effect in the signal ratio in the repeat runs, not every such curve was filed as active; the % refers to the signal ratio; also: potency is read from the fitted curve at half-maximal effect)
Summary of the method: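 Steps: seed GR-bla HeLa cells, incubate 4 h at 37 C/5% CO2; pin-transfer DMSO-dissolved compounds; incubate 18 h at 37 C; add LiveBLAzer B/G FRET substrate; after 2 h at room temperature, measure fluorescence.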

[18] = target: Glucocorticoid receptor (Homo sapiens) (UniProt P04150); assay: qHTS assay to identify small molecule antagonists of the glucocorticoid receptor (GR) signaling pathway (AID 720692; active = well fitted inhibition curve with a large enough effect in the signal ratio in the repeat runs, not every such curve was filed as active; the % refers to the signal ratio)
Summary of the method: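 Antagonism was scored as loss of dexamethasone-driven (5 nM final) reporter signal in HeLa cells bearing a glucocorticoid response element–beta-lactamase construct, after 18 h compound exposure at 37 C and 2 h FRET substrate loading.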

[19] = qHTS assay for small molecules that induce genotoxicity in human embryonic kidney cells expressing luciferase-tagged ATAD5 (AID 651632); also: nearly all actives have a fitted effect of over 15% in size
Summary of the method: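 Cells were seeded at 2,000 per well, dosed with compound, and incubated 16 hr at 37C in 5% CO2. Luciferase activity was then quantified after a 30 min room-temperature incubation with Amplite.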

[20] = qHTS assay for small molecule disruptors of the mitochondrial membrane potential (AID 720635)
Summary of the method: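 HepG2 cells (2,000/well) attached overnight at 37C, then took compound for 1 hr at 37C, 5% CO2. Mito-MPS dye was added for 30 min; fluorescence was read at 490/535 nm (monomers) and 540/590 nm (aggregates).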
% is scaled to controls: 0 for no effect and ±100 for the full control effect.

Glucocorticoid receptor (Homo sapiens), sequence (P04150 whole entry, looked up): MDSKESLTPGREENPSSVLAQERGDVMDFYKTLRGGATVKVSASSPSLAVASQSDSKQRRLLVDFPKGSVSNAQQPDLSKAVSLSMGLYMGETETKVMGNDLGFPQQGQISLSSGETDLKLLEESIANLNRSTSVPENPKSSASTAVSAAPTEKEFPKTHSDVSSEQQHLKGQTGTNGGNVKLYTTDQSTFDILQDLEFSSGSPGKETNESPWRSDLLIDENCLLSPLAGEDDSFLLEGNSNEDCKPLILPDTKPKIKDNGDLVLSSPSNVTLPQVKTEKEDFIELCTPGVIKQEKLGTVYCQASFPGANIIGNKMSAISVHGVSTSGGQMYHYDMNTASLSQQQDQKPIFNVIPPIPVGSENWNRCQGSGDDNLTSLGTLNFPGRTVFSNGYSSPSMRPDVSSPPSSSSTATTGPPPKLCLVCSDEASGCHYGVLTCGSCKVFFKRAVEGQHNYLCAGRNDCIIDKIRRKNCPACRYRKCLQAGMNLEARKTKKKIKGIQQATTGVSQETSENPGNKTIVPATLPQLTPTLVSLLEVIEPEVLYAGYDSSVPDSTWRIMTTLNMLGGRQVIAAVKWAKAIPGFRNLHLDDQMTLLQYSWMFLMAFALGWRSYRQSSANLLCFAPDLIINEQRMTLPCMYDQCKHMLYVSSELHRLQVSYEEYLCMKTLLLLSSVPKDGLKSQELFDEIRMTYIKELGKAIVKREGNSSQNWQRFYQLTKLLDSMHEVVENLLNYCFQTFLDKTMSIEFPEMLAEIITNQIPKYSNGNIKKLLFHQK

Cc1cc(O)c(Cl)cc1C
inactive: Potency [1] | outcome [2] | outcome [3] | outcome [4] | outcome [5] | outcome [6] | outcome [7] | outcome [8] | outcome [9] | outcome [10] | outcome [11] | outcome [12] | outcome [13] | outcome [14] | outcome [15] | outcome [16] | Potency [17] | outcome [18]

CC[N+](C)(CC)CC
inactive: Potency [1] | outcome [2] | outcome [3] | outcome [4] | outcome [5] | outcome [6] | outcome [7] | outcome [8] | outcome [9] | outcome [10] | outcome [11] | outcome [12] | outcome [13] | outcome [14] | outcome [15] | outcome [16] | Potency [17] | outcome [18]

C[C@@H]1CC[C@@]2(OC1)O[C@H]1C[C@H]3[C@@H]4CC[C@H]5C[C@@H](O)CC[C@]5(C)[C@H]4CC(=O)[C@]3(C)[C@H]1[C@@H]2C
inactive: Potency [1] | outcome [2] | outcome [3] | outcome [4] | fluorescence, relative to Rose Bengal [5] -1.11% [at 18.6 µM] | fluorescence, % of fluorescein control [6] -0.248% [at 18.6 µM] | fluorescence, % of triamterene [7] 0.0136% [at 18.6 µM] | fluorescence, % of fluorescent control [8] 0.373% [at 18.6 µM] | fluorescence, % of fluorescein [9] -0.0442% [at 18.6 µM] | fluorescence, % of fluorescent control [10] 0.012% [at 18.6 µM] | activity change [11] -0.0372% [at 18.6 µM] | fluorescence, % of fluorescent control [12] 0.195% [at 18.6 µM] | fluorescence, % of Rose Bengal [13] 0.0999% [at 18.6 µM] | fluorescence, % of fluorescent control [14] 0.0653% [at 18.6 µM] | fluorescence, % of fluorescein control [15] 0.0232% [at 18.6 µM] | fluorescence, % of fluorescent control [16] -0.13% [at 18.6 µM]

CCC(C)(C)C
inactive: Potency [1] | Potency [19] | outcome [2] | outcome [3] | outcome [6] | outcome [7] | outcome [8] | outcome [9] | outcome [10] | outcome [11] | outcome [12] | outcome [13] | outcome [14] | outcome [15] | outcome [16] | Potency [17]

c1cc2ccc3ccc4ccc5cccc6c(c1)c2c3c4c56
inactive: activation [19] 2.87% [at 3.63 µM] | activity change, negative = cytotoxicity [2] 10.5% [at 3.63 µM] | activity, negative = cytotoxicity [3] 31.3% [at 3.63 µM] | activity change, negative = cytotoxicity [4] 7.58% [at 3.63 µM] | ratio activity, negative = MMP loss [20] 16.7% [at 3.63 µM] | fluorescence, % of fluorescein control [6] 0.0742% [at 3.72 µM] | fluorescence, % of triamterene [7] 1.23% [at 3.72 µM] | fluorescence, % of fluorescent control [8] 0.132% [at 3.72 µM] | fluorescence, % of fluorescein [9] -0.0268% [at 3.72 µM] | fluorescence, % of fluorescent control [10] 1.22% [at 3.72 µM] | activity change [11] 0.0204% [at 3.72 µM] | fluorescence, % of fluorescent control [12] -0.0354% [at 3.72 µM] | fluorescence, % of Rose Bengal [13] 0.202% [at 3.72 µM] | fluorescence, % of fluorescent control [14] 1.51% [at 3.72 µM] | fluorescence, % of fluorescein control [15] -0.0141% [at 3.72 µM] | activity change, negative = inhibition [18] 4.22% [at 3.15 µM]
active: Potency [17] 1950 nM

CC(=O)SC[C@@H](C)C(=O)N1CCC[C@H]1C(=O)N[C@@H](Cc1ccccc1)C(=O)O
inactive: Potency [1] | outcome [2] | outcome [3] | outcome [5] | outcome [6] | outcome [7] | outcome [8] | outcome [9] | outcome [10] | outcome [11] | outcome [12] | outcome [13] | outcome [14] | outcome [16]
